# Records with an inconclusive call do not appear. Entries that show only a call come without a potency. The source made the active and inactive calls. Calls come from the whole dose curve; as a rule, active = well fitted curve in the direction sought with a large enough effect; inconclusive = small, poorly fitted or top-dose-only effect, or another doubt; inactive = no such curve, though single readings can be large; an effect the other way counts as inactive or inconclusive.
# Assays:
# [1] = molecular target: Voltage-gated inwardly rectifying potassium channel KCNH2 (Homo sapiens) (UniProt Q12809); assay: qHTS Assay for Small Molecule Inhibitors of the Human hERG Channel Activity (AID 588834); conditions: U2OS BacMam hERG, FluxOR thallium flux fluorescence; series mostly up to 46.1 µM;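 note: lower thallium flux fluorescence means stronger hERG block; nearly all actives have a fitted effect of over 50% in size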; note: potency is the fitted concentration of half-maximal effect
# Summary of the method: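 Blockade is seen as reduced FluxOR thallium-flux fluorescence in U2OS cells expressing hERG from a BacMam construct, in Opti-MEM with 2% FCS. Concentration-response data fitted to the Hill equation for AC50.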
# [2] = molecular target: Glutaminase kidney isoform, mitochondrial (Homo sapiens) (UniProt O94925); assay: qHTS for Inhibitors of Glutaminase (GLS): LOPAC Validation (AID 624146); conditions: glutaminase enzyme activity inhibition; series mostly up to 46.1 µM; note: nearly all actives have a fitted effect of over 60% in size; note: potency is the fitted concentration of half-maximal effect
# Summary of the method: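 Human kidney-isoform GLS in 45 mM KH2PO4 pH 8.2, 0.02% Tween-20, with compound, started with 1mM L-Glutamine (added stock). Glutamate oxidase/HRP/Amplex red coupled fluorescence read at start and after 30 min at RT.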
# [3] = qHTS of Trypanosoma Brucei Inhibitors: LOPAC Validation (AID 624147); conditions: purified enzyme assay, luminescence, 45 min; series mostly up to 57.5 µM
# Summary of the method: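 ADP (130 uM final) triggers the TbPYK reaction after compound addition; incubation is 45 min at room temperature. Kinase-Glo Plus is then added and luminescence imaged. Normalized data are fitted to concentration-effect curves.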
# [4] = molecular target: Glucagon-like peptide 1 receptor (Homo sapiens) (UniProt P43220); assay: qHTS of GLP-1 Receptor Agonists: LOPAC Validation (AID 624148); conditions: GLP-1R agonist cell assay; series mostly up to 46.1 µM;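 note: luminescence from a luciferase reporter switched on by cAMP; higher luminescence signal means agonism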
# Summary of the method: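 Agonism scored as increased luciferase luminescence driven by cAMP in HEK293 clones carrying GLP-1R. Cells settled 12 hours, received compound for 4-6 hr at 37 deg C, 5% CO2, and were read after 12 min detection reagent at RT.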
# [5] = qHTS of Nrf2 Activators: LOPAC Validation (AID 624149); conditions: Nrf2/ARE reporter cell assay; series mostly up to 46.1 µM; note: potency is the fitted concentration of half-maximal effect
# Summary of the method: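 AREc32_Fluc cells, 1000/well in OPTI-MEM with 5% FBS, grown overnight, then exposed to compounds for 24 hr at 37 deg C, 5% CO2. ARE-driven firefly luciferase read by Steady-Glo luminescence after 30 min at RT.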
# [6] = HTS Assay for Allosteric Antagonists of the Human D2 Dopamine Receptor: Hit Validation in HTRF (AID 624455); conditions: Cells stably expressing D1 dopamine receptor, inhibition mode; series mostly up to 46.1 µM; note: potency is the fitted concentration of half-maximal effect;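 note: stable D1 dopamine receptor cell line scored for blocking the D1 response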
# Summary of the method: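 Hit validation in cells stably expressing the D1 dopamine receptor, run in HTRF format. Compounds were tested for their ability to inhibit the D1-mediated response.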
# Voltage-gated inwardly rectifying potassium channel KCNH2 (Homo sapiens), sequence (Q12809 whole entry, looked up): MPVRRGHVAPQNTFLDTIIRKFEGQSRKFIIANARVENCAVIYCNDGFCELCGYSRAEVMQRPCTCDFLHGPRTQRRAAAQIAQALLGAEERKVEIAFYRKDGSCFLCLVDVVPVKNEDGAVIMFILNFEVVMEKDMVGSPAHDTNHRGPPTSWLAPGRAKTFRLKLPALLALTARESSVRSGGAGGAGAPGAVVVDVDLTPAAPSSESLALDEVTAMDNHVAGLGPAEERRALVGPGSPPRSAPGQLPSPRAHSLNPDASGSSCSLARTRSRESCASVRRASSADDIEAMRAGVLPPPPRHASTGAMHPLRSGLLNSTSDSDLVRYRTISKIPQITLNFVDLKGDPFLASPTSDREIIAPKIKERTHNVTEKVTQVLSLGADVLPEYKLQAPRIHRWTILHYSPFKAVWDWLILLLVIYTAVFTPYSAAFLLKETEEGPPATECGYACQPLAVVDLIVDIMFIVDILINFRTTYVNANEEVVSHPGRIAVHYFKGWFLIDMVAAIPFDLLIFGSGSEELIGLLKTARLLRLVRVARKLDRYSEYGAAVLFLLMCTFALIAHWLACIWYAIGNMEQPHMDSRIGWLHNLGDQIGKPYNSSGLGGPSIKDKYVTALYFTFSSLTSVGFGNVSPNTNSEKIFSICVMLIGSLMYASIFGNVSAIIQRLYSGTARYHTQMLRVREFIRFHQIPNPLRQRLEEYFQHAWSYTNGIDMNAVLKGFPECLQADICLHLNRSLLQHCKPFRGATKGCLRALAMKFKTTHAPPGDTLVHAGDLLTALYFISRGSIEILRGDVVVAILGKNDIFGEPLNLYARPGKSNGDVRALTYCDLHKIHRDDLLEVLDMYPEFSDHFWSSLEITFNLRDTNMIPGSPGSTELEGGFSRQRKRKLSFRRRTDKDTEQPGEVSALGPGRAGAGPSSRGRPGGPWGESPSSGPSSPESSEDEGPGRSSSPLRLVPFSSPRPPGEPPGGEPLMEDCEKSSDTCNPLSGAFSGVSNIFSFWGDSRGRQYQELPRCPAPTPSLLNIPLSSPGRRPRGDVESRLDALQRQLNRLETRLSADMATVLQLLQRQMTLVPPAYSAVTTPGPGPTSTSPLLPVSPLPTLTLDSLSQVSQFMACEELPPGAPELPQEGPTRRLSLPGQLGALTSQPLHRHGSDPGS
# Glutaminase kidney isoform, mitochondrial (Homo sapiens), sequence (O94925 whole entry, looked up, canonical isoform): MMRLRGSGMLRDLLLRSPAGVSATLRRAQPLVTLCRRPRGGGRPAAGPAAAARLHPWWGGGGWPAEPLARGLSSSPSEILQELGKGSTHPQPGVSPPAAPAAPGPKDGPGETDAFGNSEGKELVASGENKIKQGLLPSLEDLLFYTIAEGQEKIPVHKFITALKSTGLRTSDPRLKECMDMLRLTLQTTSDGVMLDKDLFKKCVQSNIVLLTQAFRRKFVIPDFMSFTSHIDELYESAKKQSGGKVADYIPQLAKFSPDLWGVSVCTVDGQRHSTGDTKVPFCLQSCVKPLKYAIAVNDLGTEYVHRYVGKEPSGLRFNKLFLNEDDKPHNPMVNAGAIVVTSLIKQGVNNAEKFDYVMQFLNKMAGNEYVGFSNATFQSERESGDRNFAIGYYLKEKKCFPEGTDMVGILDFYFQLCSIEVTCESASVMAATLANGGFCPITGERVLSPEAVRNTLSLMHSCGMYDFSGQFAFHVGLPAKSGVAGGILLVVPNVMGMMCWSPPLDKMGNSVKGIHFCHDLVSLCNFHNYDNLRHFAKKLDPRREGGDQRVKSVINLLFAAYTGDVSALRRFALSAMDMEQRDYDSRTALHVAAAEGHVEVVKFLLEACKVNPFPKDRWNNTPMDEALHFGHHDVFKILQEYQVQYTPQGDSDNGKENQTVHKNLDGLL
# Glucagon-like peptide 1 receptor (Homo sapiens), sequence (P43220 whole entry, looked up): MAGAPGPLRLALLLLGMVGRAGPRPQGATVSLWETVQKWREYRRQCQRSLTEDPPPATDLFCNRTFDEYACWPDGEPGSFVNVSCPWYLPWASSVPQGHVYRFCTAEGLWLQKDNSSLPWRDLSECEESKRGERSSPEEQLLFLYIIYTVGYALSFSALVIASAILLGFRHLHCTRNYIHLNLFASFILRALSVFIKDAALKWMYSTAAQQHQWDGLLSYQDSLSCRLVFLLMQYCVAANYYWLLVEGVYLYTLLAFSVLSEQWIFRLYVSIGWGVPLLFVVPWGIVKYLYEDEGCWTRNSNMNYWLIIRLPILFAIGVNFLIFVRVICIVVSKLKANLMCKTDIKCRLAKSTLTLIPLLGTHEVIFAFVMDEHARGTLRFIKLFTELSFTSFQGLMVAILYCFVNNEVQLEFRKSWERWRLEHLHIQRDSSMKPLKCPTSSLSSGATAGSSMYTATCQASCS
SMILES,Potency [1],Potency [2],Potency [3],Potency [4],Potency [5],Potency [6]
Nc1ncnc2c1ncn2C1CCCC1,inactive,inactive,inactive,inactive,inactive,inactive
COc1ccccc1N1CCN(CCCNc2c(C)c(=O)n(C)c(=O)n2C)CC1,inactive,inactive,inactive,inactive,inactive,inactive
Nc1ccc(-c2nc3ccc(-c4nc5ccc(N)cc5[nH]4)cc3[nH]2)cc1,inactive,5.01 µM (active),inactive,inactive,inactive,inactive
NC(=O)c1cc[n+](CC2=C(C(=O)O)N3C(=O)[C@@H](NC(=O)[C@@H](c4ccccc4)S(=O)(=O)[O-])[C@H]3SC2)cc1,inactive,inactive,inactive,inactive,inactive,inactive
c1ccc(CN2CCC3(CCCc4ccccc43)CC2)cc1,3.98 µM (active),inactive,inactive,inactive,inactive,inactive
O=C(O)C1=CCCNC1,inactive,inactive,inactive,inactive,inactive,inactive
CC#CCOC(=O)c1c(C)nc2sc3c(c2c1N)CCC(O)C3 (stereo not drawn),inactive,inactive,inactive,inactive,inactive,inactive
Nc1nc2ccc(Cl)cc2c2nc(-c3ccco3)nn12,inactive,inactive,inactive,inactive,1.46 µM (active),inactive
CCCC[C@@]1(C2CCCC2)Cc2cc(OCC(=O)O)c(Cl)c(Cl)c2C1=O,inactive,inactive,inactive,inactive,inactive,inactive
CC(C)(C)NCC(O)COc1cccc2[nH]c(=O)[nH]c12 (stereo not drawn),inactive,inactive,inactive,inactive,inactive,inactive
NS(=O)(=O)c1cccc2c1c([N+](=O)[O-])cc1nc(O)c(O)nc12,inactive,inactive,inactive,inactive,inactive,inactive
NC(N)=NC(N)=Nc1cccc(Cl)c1,8.91 µM (active),inactive,inactive,inactive,inactive,inactive
[N-]=[N+]=Nc1ccc(C(=O)CSC[C@H](NC(=O)CC[C@H](N)C(=O)O)C(=O)NCC(=O)O)cc1,inactive,inactive,inactive,inactive,inactive,inactive
Cc1nc(N=Nc2ccc(C(=O)O)cc2)c(COP(=O)(O)O)c(C=O)c1O,inactive,inactive,inactive,inactive,inactive,inactive
Fc1ccc(CN(C2=NCCN2)c2c(Cl)cccc2Cl)cc1,10 µM (active),inactive,inactive,inactive,inactive,inactive
CSC(N)=NCCC[C@H](N)C(=O)O,inactive,inactive,inactive,inactive,inactive,inactive
COc1cc(C(O)C(=O)O)ccc1O (stereo not drawn),inactive,2.82 µM (active),inactive,inactive,inactive,inactive
CCCn1c(=O)c2c(ncn2C)n(CCC)c1=O,inactive,inactive,inactive,inactive,inactive,inactive
C=CC[C@H](N)C(=O)O,inactive,inactive,inactive,inactive,inactive,inactive
O=C(O)C1=CCNCC1,inactive,inactive,inactive,inactive,inactive,inactive
CNc1ncnc2c1ncn2[C@H]1C[C@H](OP(=O)(O)O)[C@@H](COP(=O)(O)O)O1,inactive,inactive,inactive,inactive,inactive,inactive
CC(C)(C)c1cc(/C=C(\C#N)C(N)=S)cc(C(C)(C)C)c1O,11.2 µM (active),4.47 µM (active),inactive,inactive,inactive,inactive
O=C(O)C1=CC(=C(c2ccc(O)c(C(=O)O)c2)c2ccc(O)c(C(=O)O)c2)C=CC1=O,inactive,inactive,inactive,inactive,inactive,inactive
c1ccc2nc(C3=NCCN3)ccc2c1,inactive,inactive,inactive,inactive,inactive,inactive
CC(N)(Cc1ccc(O)c(O)c1)C(=O)O (stereo not drawn),inactive,inactive,inactive,inactive,inactive,inactive
Cn1c(=O)c2c(nc(/C=C/c3cccc(Cl)c3)n2C)n(C)c1=O,11.2 µM (active),inactive,inactive,inactive,inactive,inactive
COc1cccc(OC)c1OCCNCC1CSc2ccccc2O1 (stereo not drawn),1.41 µM (active),inactive,inactive,inactive,inactive,0.291 µM (active)

SMILES,Potency [1],Potency [2],Potency [3],Potency [4],Potency [5],Potency [6]
N#C/C(=C\c1ccc(O)c(O)c1)C(=O)NCCCNC(=O)/C(C#N)=C/c1ccc(O)c(O)c1,inactive,inactive,inactive,inactive,inactive,inactive
COc1ccc2c(c1)c(CC(=O)O)c(C)n2C(=O)c1ccccc1,inactive,inactive,inactive,inactive,inactive,inactive
CC(C)Cn1c(=O)n(C)c(=O)c2[nH]cnc21,inactive,inactive,inactive,inactive,inactive,inactive
NCC(O)(CS(=O)(=O)O)c1ccc(Cl)cc1 (stereo not drawn),inactive,inactive,inactive,inactive,inactive,inactive
CC(=O)O[C@H]1CC2(C)[C@@H](C[C@@H](O)[C@H]3[C@@]4(C)CC[C@@H](O)[C@@H](C)[C@@H]4CC[C@@]32C)C1=C(CCC=C(C)C)C(=O)O (stereo partly drawn),inactive,inactive,inactive,inactive,inactive,inactive
O=C(O)c1cc(=O)cc(C(=O)O)[nH]1,inactive,inactive,inactive,inactive,inactive,inactive
COCc1nc2c([nH]1)c(=O)n(C)c(=O)n2CC(C)C,inactive,inactive,inactive,inactive,inactive,inactive
O=C(O)C1CN(CCCP(=O)(O)O)CCN1 (stereo not drawn),inactive,inactive,inactive,inactive,inactive,inactive
CCCCCCCCCCC/C=C\C(C)(C)/C=C\CCCC(=O)O,inactive,inactive,inactive,inactive,inactive,inactive
CCC1(O)CC2CN(CCc3c([nH]c4ccccc34)[C@@](C(=O)OC)(c3cc4c(cc3OC)N(C=O)C3[C@]45CCN4CC=C[C@@](CC)([C@@H](OC(C)=O)[C@]3(O)C(=O)OC)[C@H]45)C2)C1 (stereo partly drawn),inactive,7.08 µM (active),inactive,inactive,inactive,inactive
N[C@@H](Cc1ccc(O)c(I)c1)C(=O)O,inactive,inactive,inactive,inactive,inactive,inactive
COc1ccccc1N1CCN(CCCCNC(=O)c2ccc3ccccc3c2)CC1,1.12 µM (active),inactive,inactive,inactive,inactive,inactive
CN[C@H](CC(=O)O)C(=O)O,inactive,inactive,inactive,inactive,inactive,inactive
CC1CNCCN1S(=O)(=O)c1cccc2cnccc12 (stereo not drawn),inactive,inactive,inactive,inactive,inactive,inactive
C[N+](C)(C)CC=O,inactive,inactive,inactive,inactive,inactive,inactive
OC[C@H]1NC[C@@H](O)[C@@H]1O,inactive,inactive,inactive,inactive,inactive,inactive
CC[N+](CC)(CC)CC(=O)Nc1c(C)cccc1C,inactive,inactive,inactive,inactive,inactive,inactive
CC(=O)[C@H]1CCC2C3CC=C4C[C@@H](OS(=O)(=O)O)CC[C@]4(C)C3CC[C@@]21C (stereo partly drawn),inactive,inactive,inactive,inactive,inactive,inactive
NC(N)=N[C@@H](CCC(=O)O)C(=O)O,inactive,inactive,inactive,inactive,inactive,inactive
Cc1nc(N=Nc2cc(S(=O)(=O)O)c3cc([N+](=O)[O-])cc(S(=O)(=O)O)c3c2)c(COP(=O)(O)O)c(C=O)c1O,inactive,inactive,inactive,inactive,inactive,inactive
O=C(O)c1cc2cc(F)ccc2[nH]1,inactive,inactive,inactive,inactive,inactive,inactive
CC(=O)NCCc1c[nH]c2ccc(O)cc12,inactive,1 µM (active),inactive,inactive,inactive,inactive
CNC(=O)c1cc2c(cn1)[nH]c1ccccc12,inactive,inactive,inactive,inactive,inactive,inactive
N[C@@H](CCC(=O)N[C@H](CSN=O)C(=O)NCC(=O)O)C(=O)O,inactive,inactive,inactive,inactive,inactive,inactive
CCCCS(=N)(=O)CC[C@H](N)C(=O)O (stereo partly drawn),inactive,inactive,inactive,inactive,inactive,inactive
O=C(c1ccc2c(c1)OCCO2)N1CCCCC1,inactive,inactive,inactive,inactive,inactive,inactive

# — PubChem BioAssay (NCATS)
